Source: the antibiotic and cytotoxicity screens of Wong et al. (2023)
Screen size: about 39,000 compounds; about 1,500 (3.8%) were called active. The entries come from a sample that favours actives as a whole.

tested on: HSkMC (human skeletal muscle cells); assay: cytotoxicity call (relative viability < 0.9); conditions: 10 µM

SMILES	cytotoxicity call
CC(C)NC(=O)N(C)C[C@H]1Oc2cc(-c3ccccc3F)ccc2S(=O)(=O)N([C@@H](C)CO)C[C@H]1C	inactive
C[C@@H]1CN([C@@H](C)CO)C(=O)c2cc(NS(=O)(=O)c3ccc(F)cc3)ccc2O[C@@H]1CN(C)Cc1ccc(-c2ccccc2)cc1	active
CN(C)CC(=O)N1[C@@H]2Cn3c(cccc3=O)[C@H]1[C@@H](C(=O)NCc1ccccc1)[C@@H]2CO	inactive
COc1ccc(S(=O)(=O)Nc2cccc3c2O[C@@H](CN(C)S(=O)(=O)c2c(C)noc2C)[C@H](C)CN([C@H](C)CO)C3=O)cc1	inactive
COCCNCc1ccc(-c2cc3nccc(Oc4ccc(NC(=O)C5(C(=O)Nc6ccc(F)cc6)CC5)cc4F)c3s2)nc1	active
CO[C@H]1CN(C)C(=O)c2ccc(NS(=O)(=O)CC(F)(F)F)cc2OC[C@H](C)N(C(=O)NC(C)C)C[C@H]1C	inactive
C[C@@H]1CN([C@@H](C)CO)C(=O)c2cccc(NS(C)(=O)=O)c2O[C@H]1CN(C)C(=O)Nc1ccc(C(F)(F)F)cc1	inactive
O=C(CCCCCCC(=O)Nc1ccc([C@H]2O[C@@H](COc3ccccc3)C[C@H](c3ccccc3)O2)cc1)NO	inactive
CO[C@@H]1CN(C)C(=O)c2cc(NS(C)(=O)=O)ccc2OC[C@@H](C)N(C(=O)CN(C)C)C[C@@H]1C	inactive
C[C@@H]1CN([C@@H](C)CO)S(=O)(=O)c2ccc(C#Cc3ccccc3F)cc2O[C@H]1CN(C)C(=O)c1ccc2c(c1)OCO2	active
C[C@H](CO)N1C[C@H](C)[C@H](CN(C)Cc2ccc(Oc3ccccc3)cc2)Oc2ccc(NC(=O)Nc3ccc(C(F)(F)F)cc3)cc2CC1=O	active
COc1ccc(-c2oc3c(CC=C(C)C)c(O[C@@H]4O[C@H](CO)[C@@H](O)[C@H](O)[C@H]4O)cc(O)c3c(=O)c2O[C@@H]2O[C@@H](C)[C@H](O)[C@@H](O)[C@H]2O)cc1	active
C[C@@H]1CCCCO[C@H](CN(C)C(=O)C2CCCCC2)[C@H](C)CN([C@@H](C)CO)C(=O)c2cc(NS(=O)(=O)c3ccc(Cl)cc3)ccc2O1	active
C[C@H]1CN([C@@H](C)CO)C(=O)c2cc(NC(=O)Nc3ccc(F)cc3)ccc2O[C@H]1CN(C)Cc1ccc(Oc2ccccc2)cc1	inactive
Cn1cnc(S(=O)(=O)N2C[C@@H](O)COC[C@@H]3O[C@H](CC(=O)NCc4cccc(F)c4)CC[C@H]32)c1	inactive
COc1ccc(S(=O)(=O)N(C)C[C@@H]2Oc3ccc(N(C)C)cc3CC(=O)N([C@@H](C)CO)C[C@H]2C)cc1	inactive
C[C@@H]1CCCCO[C@H](CN(C)Cc2ccncc2)[C@H](C)CN([C@@H](C)CO)C(=O)c2cc(NC(=O)c3ccccc3)ccc2O1	active
O=C(C[C@@H]1C[C@H]2c3cc(NC(=O)Nc4ccccc4F)ccc3O[C@H]2[C@H](CO)O1)NCc1ccc(Oc2ccccc2)cc1	inactive
CO[C@H]1C[C@H](O[C@H]2[C@H](C)O[C@@H](O[C@@H]3/C(C)=C/C[C@@H]4C[C@@H](C[C@]5(C=C[C@H](C)[C@@H](C6CCCCC6)O5)O4)OC(=O)[C@@H]4C=C(C)[C@@H](O)[C@H]5OC/C(=C\C=C\[C@@H]3C)[C@]54O)C[C@@H]2OC)O[C@@H](C)[C@@H]1O	inactive
C[C@@H]1CN([C@@H](C)CO)C(=O)c2cc(NC(=O)Cn3cnnn3)ccc2O[C@@H]1CN(C)Cc1ccc(Cl)c(Cl)c1	inactive
C[C@@H]1CN([C@H](C)CO)C(=O)Cc2cc(NS(=O)(=O)c3ccccc3)ccc2O[C@@H]1CN(C)Cc1ccc(-c2ccccc2)cc1	inactive
C[C@H]1CCCCO[C@H](CN(C)C(=O)Nc2cccc3ccccc23)[C@@H](C)CN([C@@H](C)CO)C(=O)c2cc(NS(=O)(=O)c3ccc(Cl)cc3)ccc2O1	inactive
C[C@@H]1CCCCO[C@H](CN(C)Cc2ccccc2)[C@@H](C)CN([C@H](C)CO)C(=O)c2cc(NC(=O)Nc3cccc4ccccc34)ccc2O1	inactive

SMILES	cytotoxicity call
CCCC#Cc1cnc2c(c1)C(=O)N([C@@H](C)CO)C[C@@H](C)[C@H](CN(C)S(=O)(=O)c1cccc(OC)c1)O2	inactive
C/C=C/COc1nc2c(c(=O)n(C)c(=O)n2C)n1C	inactive
O=C(O)CN1C(=O)c2cccc3cccc(c23)C1=O	inactive
COC(CN(C)C(=O)c1cn(C)c2ccc(S(=O)(=O)N3CCOCC3)cc2c1=O)OC	inactive
C[C@@H]1CCCCO[C@@H](CN(C)CC2CCCCC2)[C@@H](C)CN([C@H](C)CO)C(=O)c2cc(NC(=O)Nc3ccc4c(c3)OCO4)ccc2O1	inactive
COc1cccc2c1C(=O)c1c(O)c3c(c(O)c1C2=O)C[C@@](O)(C(=O)CO)C[C@@H]3O[C@H]1C[C@H](N)[C@@H](O)[C@H](C)O1	inactive
COC(=O)[C@H](Cc1ccccc1)N1CC2=CCCC=C[C@H]2[C@@H]1[C@@H](O)CCn1cc(CCC(=O)NO)nn1	inactive
Cc1ccc(S(=O)(=O)N2C[C@@H](O)COC[C@H]3O[C@H](CC(=O)NCc4cccc(C(F)(F)F)c4)CC[C@@H]32)cc1	inactive
CC(C)(C)S(=O)N1Cc2cc(C(=O)NCc3ccc4c(c3)OCO4)nc(-c3cccc(C#CCC4CCCC4)c3)c2[C@@H]1CCO (some centres not stated)	inactive
CC(C)(C)NC(=O)C[n+]1cccc(/C=N/O)c1	inactive
C[C@@H]1CN([C@H](C)CO)C(=O)Cc2cc(NS(=O)(=O)c3cccs3)ccc2O[C@@H]1CN(C)Cc1ccncc1	inactive
C[C@@H]1CN([C@@H](C)CO)C(=O)c2cc(C#CCN(C)C)cnc2O[C@H]1CN(C)S(C)(=O)=O	inactive
COc1ccc(S(=O)(=O)Nc2ccc3c(c2)C(=O)N([C@H](C)CO)C[C@H](C)[C@@H](CN(C)Cc2ccc(Cl)c(Cl)c2)OCCCC[C@H](C)O3)cc1	active
COc1ccc(NC(=O)Nc2ccc3c(c2)C(=O)N([C@H](C)CO)C[C@H](C)[C@H](CN(C)S(=O)(=O)c2cn(C)cn2)O3)cc1	inactive
C[C@@H]1CN([C@@H](C)CO)C(=O)c2ccccc2-c2ccccc2CO[C@@H]1CN(C)Cc1ccc(Cl)c(Cl)c1	inactive
CO[C@H]1O[C@H](CO)[C@@H](OC(=O)Nc2ccccc2-c2ccccc2)[C@H](OC(=O)Nc2ccccc2)[C@@H]1OC(=O)Nc1ccccc1	inactive
C[C@H](CO)N1C[C@H](C)[C@@H](CN(C)CC2CC2)Oc2c(NC(=O)Nc3cccc4ccccc34)cccc2C1=O	inactive
C[C@@H]1CN([C@H](C)CO)C(=O)c2cccc(NC(=O)Nc3ccc(C(F)(F)F)cc3)c2O[C@@H]1CN(C)C(=O)NC1CCCCC1	active
O=C(C[C@@H]1C=C[C@@H](NC(=O)Cc2ccccn2)[C@@H](CO)O1)NCCCN1CCOCC1	inactive
O=S(=O)(N1CCOCC1)n1nnc2ccccc21	inactive
C[C@@H](NC(=O)C[C@H]1CC[C@@H](NC(=O)CN2CCOCC2)[C@@H](CO)O1)c1ccccc1	inactive
Cc1ccc(S(=O)(=O)Nc2ccc3c(c2)C(=O)N([C@H](C)CO)C[C@@H](C)[C@@H](CN(C)Cc2ccc(Cl)c(Cl)c2)OCCCC[C@H](C)O3)cc1	inactive
C[C@H]1CN([C@@H](C)CO)C(=O)Cc2cc(NC(=O)Cc3cn(C)c4ccccc34)ccc2O[C@@H]1CN(C)Cc1ccc(Cl)c(Cl)c1	active

SMILES	cytotoxicity call
C=CCOC(=O)[C@H]1[C@@H]2C(=O)O[C@@H](c3ccccc3)[C@@H](c3ccccc3)N2[C@@H](c2ccc(OCCOC(=O)NCCCCCC(=O)NO)cc2)[C@@]12C(=O)Nc1ccccc12	inactive
Cl.N=C(NN=Cc1ccc(Cl)cc1)NN=Cc1ccc(Cl)cc1	active
C[C@H](CO)N1C[C@H](C)[C@@H](CN(C)C(=O)Nc2ccc3c(c2)OCO3)Oc2ccc(NC(=O)Cn3cnnn3)cc2CC1=O	inactive
C[C@H]1CN([C@@H](C)CO)C(=O)c2cccc(NC(=O)Nc3ccc(C(F)(F)F)cc3)c2O[C@@H]1CN(C)Cc1ccncc1	inactive
Cc1ccc(S(=O)(=O)N(C)C[C@@H]2Oc3ccc(NS(=O)(=O)c4cn(C)cn4)cc3C(=O)N([C@H](C)CO)C[C@@H]2C)cc1	inactive
C[C@@H]1CN([C@@H](C)CO)C(=O)Cc2cc(NC(=O)Cc3cn(C)c4ccccc34)ccc2O[C@@H]1CN(C)Cc1ccc(Oc2ccccc2)cc1	inactive
O=C(Nc1ccc(F)cc1)N[C@@H]1C[C@@H]2O[C@@H](CO)CC[C@@H]2O[C@@H]1CCc1ccc(-c2ccccc2)cc1	inactive
C[C@@H]1CN([C@@H](C)CO)C(=O)c2cccc(NC(=O)Nc3ccccc3)c2O[C@H]1CN(C)Cc1ccc(Oc2ccccc2)cc1	inactive
C[C@@H]1CN([C@H](C)CO)C(=O)Cc2cc(NS(C)(=O)=O)ccc2O[C@@H]1CN(C)Cc1ccc(C(F)(F)F)cc1	inactive
COc1ccc(S(=O)(=O)N(C)C[C@@H]2Oc3c(NC(=O)NC(C)C)cccc3C(=O)N([C@H](C)CO)C[C@@H]2C)cc1	inactive
C[C@@H]1CCCCO[C@@H](CN(C)C(=O)C2CCCCC2)[C@@H](C)CN([C@@H](C)CO)C(=O)c2cc(NC(=O)CCC(F)(F)F)ccc2O1	inactive
COc1ccc(CN(C)C[C@@H]2OCCCC[C@@H](C)Oc3ccc(NS(=O)(=O)c4ccc(F)cc4)cc3C(=O)N([C@H](C)CO)C[C@@H]2C)cc1	inactive
C=C/C=C/[C@@H]1C(=C)CN([C@@H](Cc2ccccc2)C(=O)OC)[C@H]1[C@@H](O)CCn1cc(CCC(=O)NO)nn1	inactive
C[C@@H]1CCCCO[C@H](CN(C)C(=O)Cc2ccccc2)[C@@H](C)CN([C@H](C)CO)C(=O)c2cc(NC(=O)Nc3ccc(C(F)(F)F)cc3)ccc2O1	inactive
Cc1ccc(S(=O)(=O)N(C)C[C@H]2OCCCC[C@@H](C)Oc3ccc(NS(C)(=O)=O)cc3C(=O)N([C@H](C)CO)C[C@H]2C)cc1	inactive
COc1ccc(S(=O)(=O)Nc2ccc3c(c2)CC(=O)N([C@H](C)CO)C[C@H](C)[C@H](CN(C)Cc2ccc(Oc4ccccc4)cc2)O3)cc1	inactive
COc1ccc(-c2oc3c(CC=C(C)C)c(OC4OC(CO)C(O)C(O)C4O)cc(O)c3c(=O)c2OC2OC(C)C(O)C(O)C2O)cc1 (configuration not stated)	inactive
C=CCC[C@H](Cc1ccc(F)cc1)C(=O)OC[C@@H](NC(=O)[C@H](CC=C)CC(=O)N(CCO)Cc1ccccc1)c1ccccc1	inactive
C[C@H]1CCCCO[C@@H](CN(C)Cc2ccc(C(F)(F)F)cc2)[C@@H](C)CN([C@@H](C)CO)C(=O)c2cc(NC(=O)Nc3ccccc3)ccc2O1	active
COCC#Cc1ccc([C@H]2[C@@H](CO)N3C(=O)CN(C(=O)c4cccnc4)C[C@@H]23)cc1	inactive
C[C@@H]1CN([C@H](C)CO)C(=O)c2cc(NC(=O)Nc3cccc4ccccc34)ccc2O[C@H]1CN(C)C(=O)NC1CCCCC1	active
